Bioassay records deposited in PubChem by Sanford-Burnham Center for Chemical Genomics.
Shown are actives, neighbours in structure and some others; about 3.9% of the full set was active somewhere.
HIF-2a inh = HIF-2a reporter inhibitors, primary screen, luminescence, 786-0 RCC cells; 786-0 RCC cells HIF-2a reporter, luciferase luminescence, overnight; inhibition, % at 18.8 µM; 360,000 compounds, 0.72% hits; AID 624352, 2012;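 active = inhibition of the luminescence signal of 40% or more relative to plate controls, in a single-dose primary screen at 18.75 µM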
TROY signal inh = inhibitors of TROY-driven NF-kB signaling, primary screen, Q293 LMP1-TROYcd cells, NF-kB luciferase, uHTS; Q293 LMP1-TROYcd NF-kB luciferase reporter, 4 h; inhibition, % at 10 µM; 360,000 compounds, 0.98% hits; AID 1347056, 2019;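 active = compounds whose plate-normalised and pattern-corrected inhibition of the luciferase reporter signal at the single screening dose is 50% or more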
Peg3 promoter = Peg3 promoter-driven luciferase inhibitors, primary screen, cell-based, HeLa, luciferase luminescence; HeLa PEG-Prom luciferase reporter, overnight; 360,000 compounds, 1.7% hits; inhibition, % at 20 µM; AID 588405, 2011;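 active = inhibition of at least 50% at 20 µM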
KKLEB cytotox = cytotoxicity in KKLEB CF airway cells, primary screen, cytotoxicity control for CF NF-kB inhibitor project, cell-based, uHTS, fluorescence assay plates. KKLEB CF airway cells viability, ATPlite luminescence, overnight; active compounds read low; cells stimulated with P. aeruginosa culture filtrate. activity change (cytotoxicity), % at 5 µM. AID 602141, 2011. 360,000 compounds, 0.36% hits;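 active = corrected activity change at or below -50% at 5 µM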
CF NFkB inh = inhibitors of PAF-induced NF-kB signaling, primary screen, cell-based, GFP fluorescence, uHTS | KKLEB NF-kB-GFP reporter, GFP fluorescence overnight | inhibition, % at 5 µM | 360,000 compounds, 0.86% hits | AID 588850, 2011;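 active = at least 50% inhibition at 5 µM, scaled per plate between neutral and stimulator controls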;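 note: PAF is a Pseudomonas aeruginosa culture filtrate used as stimulus; plate controls were PAF-stimulated DMSO wells for no effect and unstimulated DMSO wells for full effect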
TWEAK Fn14 block = inhibitors of TWEAK-Fn14 signaling, primary screen, luciferase reporter cells, uHTS; TWEAK-stimulated Fn14 reporter cells, luciferase luminescence, 8 h; inhibition, % at 10 µM; 360,000 compounds, 2% hits; AID 1159606, 2016; in the data active = inhibition above about 50%
Numbers without * were called inactive; / = no result given.

SMILES	HIF-2a inh	TROY signal inh	Peg3 promoter	KKLEB cytotox	CF NFkB inh	TWEAK Fn14 block
COc1cc(CN(C(=S)NCC(=O)NC2CC2)C2CCCC2)cc(OC)c1OC	15	4	1	-4	10	-18
O=C(O)c1cccc(NC(=O)c2cccc(NC(=O)C3CCCO3)c2)c1 (configuration not stated)	47*	-21	48	1	-20	23
O=C(/C=C/c1cc([N+](=O)[O-])ccc1OC(F)F)Nc1cccc([N+](=O)[O-])c1	2	22	13	2	12	-42
CC(C)(Oc1ccc(Cl)cc1)C(=O)NC1=NN(c2ccccc2)C(=O)C1	6	55*	-1	-6	17	19
Cc1cc(C)cc(S(=O)(=O)c2cn(C)c3cc(N4CCN(C)CC4)c(F)cc3c2=O)c1	1	5	100*	-7	6	-8
CCOC(=O)C(=Cc1ccc(Br)cc1)C(=O)OCC	24	28	23	-31	52*	59*
CCOC(=O)C1=C(N)Oc2cc(C)[nH]c(=O)c2C1c1ccncc1 (configuration not stated)	26	/	17	4	-1	76*
COc1ccc(/C=N/Nc2ccc(C(=O)O)cc2)c(OC)c1OC	-159	22	-158	-4	0	-6
COc1ccc(-n2nc(C)c3sc(C)nc3c2=O)cc1	-30	-18	-4	6	-8	11
Cc1ccccc1[C@H](NC1c2ccccc2C=Cc2ccccc21)P(=O)(c1ccccc1)c1ccccc1	-17	5	/	/	/	22
COCCC(=O)N1CCC(Oc2ccc(C(=O)NCc3ncc(C)[nH]3)cc2)CC1	6	-4	-6	-1	2	1
CC1C(=O)C(C)C(c2ccco2)NC1c1ccco1 (configuration not stated)	2	3	6	2	13	-7
Cc1ccc(C(=O)Nc2ncc(C)s2)s1	-84	16	-94	-22	-7	57*
CC1CCCCC12NC(=O)N(CC(=O)N1CCc3ccccc31)C2=O (configuration not stated)	8	-19	12	14	-12	0
COc1ccc(OC)c(-c2cc(C(=O)Nc3sc4c(c3C#N)CCC(C)C4)c3ccccc3n2)c1 (configuration not stated)	9	3	3	-52*	38	-8
CC(C)C[C@@H](CO)N(Cc1ccccc1)S(=O)(=O)N(Cc1ccccc1)[C@@H](CO)CC(C)C	13	53*	85*	-2	27	16
CC(=O)/C=C\c1ccc(OC(=O)c2cccnc2)cc1	10	8	9	4	-7	0
CCCn1nnnc1NCc1ccc(Cl)cc1Cl	18	-7	-5	6	-1	-11
COc1ccc2cc3cc(C(=O)Nc4ccccc4N4CCN(C)CC4)oc3nc2c1	55*	-12	115*	-22	12	34
O=c1cc2c(=O)oc3cc(O)c(O)oc3c2c(O)c1O	18	7	18	0	1	83*
Cc1ccc(Nc2cc(C)nn2-c2nc(C)cc(=O)[nH]2)cc1	40*	84*	108*	32	52*	108*
C=CCN1C(=O)N(/C=C/C)c2cccc3cccc1c23	25	56*	9	-5	12	13
Cc1cc(/C=N/n2cnnc2)c(C)n1-c1ccc(OCc2ccc(Cl)cc2)cc1	-26	-22	-35	-10	-2	63*
CCOc1cc2[nH]c(=S)n(Cc3ccc(C(=O)NCCCN4CCOCC4)cc3)c(=O)c2cc1OCC	14	-1	-12	8	8	-15
COc1cc2c(cc1OC)CN(C(=O)c1cc(S(=O)(=O)N3CCOCC3)ccc1C)CC2	-21	-24	-12	-2	14	-3
SMILES	HIF-2a inh	TROY signal inh	Peg3 promoter	KKLEB cytotox	CF NFkB inh	TWEAK Fn14 block
CC(/C=N/NC(=O)c1cc(-c2cccnc2)nc2c1c(C)nn2-c1ccccc1)=C\c1ccccc1	15	7	51*	-10	21	21
CC(=O)c1sc2c(c1OC(=O)c1ccc(Cl)cc1)c(=O)n(-c1ccccc1)c(=S)n2-c1ccccc1	-10	26	39	15	24	48
Cc1cc(O)c(Sc2ncn[nH]2)cc1NS(=O)(=O)c1ccc(Cl)cc1	11	-17	7	2	19	-3
c1ccc(CCc2nn3c(-c4ccncc4)nnc3s2)cc1	-8	29	-35	-14	72*	74*
COc1ccc(-c2oc3ncnc(NCCCN(C)C)c3c2-c2ccc(OC)cc2)cc1	33	-29	104*	-20	21	-33
O=C1Nc2ccc(Br)cc2C1=C1CCCCC1	14	16	41	-5	-11	31
COc1ccc(C2=CC(=O)N(Nc3ccccc3)C2=O)cc1	34	3	40	2	29	12
Cc1ccc(OCC(=O)Nc2ccc3c(c2)OCO3)cc1C	-151	-83	-88	0	-16	-1
CCCCNC1=CC(=O)C(=O)c2ccccc21	8	-24	13	0	4	13
COCCCNC(=O)C1CCC(=O)N1Cc1ccccc1Cl (configuration not stated)	4	/	6	1	-7	85*
CCOC(=O)c1cnc(SC)nc1N1CCCC1	10	-14	5	0	16	-3
COc1cc(OC)c(OC)cc1CNC(=O)c1cccc(S(=O)(=O)N2CCc3ccccc3C2)c1	13	51*	10	-12	15	81*
COc1c(C)cc(C(O)c2ncc(-c3ccccc3)[nH]2)cc1C (configuration not stated)	16	4	23	-8	26	-2
CC(C)(C)OC(=O)[C@H](Cc1ccccc1)NC(=O)c1nc[nH]c1C(=O)N[C@@H](CCCCN)C(=O)OC(C)(C)C	5	6	103*	-8	20	11
O=C(CN1CCN(S(=O)(=O)c2ccc(Br)cc2)CC1)N/N=C/c1cc([N+](=O)[O-])ccc1Cl	11	14	9	-6	-7	1
O=S(=O)(Cc1cccc(C(F)(F)F)c1)c1ncn[nH]1	7	6	5	-6	3	3
Cc1ccc(-c2nc3cccnc3o2)cc1NC(=O)COc1ccc(C(C)(C)C)cc1	13	55*	58*	-3	-17	59*
O=C(NCc1cccc(Cl)c1)c1cc(COc2ccc3ncccc3c2)on1	-4	53*	0	-10	14	61*
COc1cccc(CN(C)C(=O)c2cc(COc3ccc4ncccc4c3)on2)c1	-10	41	12	4	-6	59*
